Data reported in the supplement of paper PMC6555819.

How the values were obtained:
Assay in all cases: PBM binding z-score (relative to random genomic background probes); higher = stronger binding; sequences stand for … in GC…GCGATTGACAGCGTAGAATGAAGG
[1] = test system: FXR:RXRa (NR concentration 270 nM, RXRa partner concentration 90 nM)
Outline: (§1)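 Random background probes are the reference for binding z-scores. These scores derive from regression-normalized fluorescence on custom Agilent 4×180K protein-binding microarrays incubated 1 h with ligand-free nuclear receptor dimers. Binding was detected with antibodies against each partner (one per run).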

[2] = test system: LXRa:RXRa (NR concentration 270 nM, RXRa partner concentration 90 nM)
Outline: as §1

[3] = test system: LXRa homodimer (NR concentration 270 nM)
Outline: as §1

[4] = test system: LXRb:RXRa (NR concentration 270 nM, RXRa partner concentration 90 nM)
Outline: as §1

[5] = test system: LXRb homodimer (NR concentration 270 nM)
Outline: as §1

[6] = test system: PPARa:RXRa (NR concentration 270 nM, RXRa partner concentration 90 nM)
Outline: as §1

[7] = test system: PPARg:RXRa (NR concentration 180 nM, RXRa partner concentration 90 nM)
Outline: as §1

[8] = test system: PPARg:RXRa 270nM:90nM, anti-RXR (NR concentration 270 nM, RXRa partner concentration 90 nM)
Outline: as §1

[9] = test system: PPARg:RXRa 30nM:10nM, anti-RXR (NR concentration 30 nM, RXRa partner concentration 10 nM)
Outline: as §1

[10] = test system: PPARg:RXRa 90nM:30nM, anti-RXR (NR concentration 90 nM, RXRa partner concentration 30 nM)
Outline: as §1

[11] = test system: PPARg:RXRa DBDmut IVT, anti-RXR (DBD mutation: RXRa K156A/R161A, NR concentration 270 nM, RXRa partner concentration 90 nM)
Outline: as §1

[12] = test system: PPARg:RXRa IVT, anti-PPARg (NR concentration 270 nM, RXRa partner concentration 90 nM)
Outline: as §1

[13] = test system: PPARg DBDmut:RXRa IVT, anti-PPARg (DBD mutation: PPARg1 K132A/R137A, NR concentration 270 nM, RXRa partner concentration 90 nM)
Outline: as §1

[14] = test system: PPARg DBDmut IVT, anti-PPARg (DBD mutation: PPARg1 K132A/R137A, NR concentration 270 nM)
Outline: as §1

[15] = test system: PPARg homodimer (NR concentration 180 nM)
Outline: as §1

[16] = test system: PXR:RXRa (NR concentration 270 nM, RXRa partner concentration 90 nM)
Outline: as §1

[17] = test system: PXR homodimer (NR concentration 270 nM)
Outline: as §1

[18] = test system: RARa:RXR (NR concentration 270 nM, RXRa partner concentration 90 nM)
Outline: as §1

[19] = test system: RARa homodimer (NR concentration 270 nM)
Outline: as §1

[20] = test system: RARb:RXRa (NR concentration 270 nM, RXRa partner concentration 90 nM)
Outline: as §1

Sequence | PBM binding z-score [1] | PBM binding z-score [2] | PBM binding z-score [3] | PBM binding z-score [4] | PBM binding z-score [5] | PBM binding z-score [6] | PBM binding z-score [7] | PBM binding z-score [8] | PBM binding z-score [9] | PBM binding z-score [10] | PBM binding z-score [11] | PBM binding z-score [12] | PBM binding z-score [13] | PBM binding z-score [14] | PBM binding z-score [15] | PBM binding z-score [16] | PBM binding z-score [17] | PBM binding z-score [18] | PBM binding z-score [19] | PBM binding z-score [20]
CGTCCAAGATCAATGCTAGGTCAGTGAAAGCATT | 0.162 | 0.466 | 0.903 | 0.371 | 0.134 | 0.544 | -0.0678 | -0.118 | -0.166 | -0.214 | 0.0283 | 0.44 | -0.261 | 0.071 | 0.835 | 0.204 | 0.467 | 0.725 | 0.103 | 1.7
TCTAGCAGGCCCGAGGGTCACTCAAGAGGTACGG | 0.726 | 0.983 | -0.649 | 1.04 | -1.35 | 1.96 | 0.501 | 1.33 | 1.57 | 1.42 | 0.262 | -0.284 | -0.445 | -0.801 | 0.169 | 1.35 | -0.577 | 2.07 | -0.992 | 1.94
GGAACGAGGGCAAGTTGATTGCAGAGTTTGATGG | 1.16 | 0.697 | -0.325 | 0.396 | -0.755 | 1.84 | 0.925 | 1.03 | -0.0716 | 0.569 | 3.51 | 2.76 | 0.164 | -0.675 | 0.268 | 0.704 | 0.465 | 0.608 | -0.397 | 2.69
ACTATTAGTTGAGACGTGGGCAACCGATAGGTTG | -0.344 | -0.403 | -0.444 | -0.738 | 0.00492 | -1.07 | 0.429 | -0.3 | -0.0556 | -0.44 | -0.218 | -0.152 | 0.175 | 0.352 | -0.426 | -0.64 | -0.53 | -0.914 | -0.357 | -0.226
TTACCAAGGTGAGCTGAGCTCGTTGATCCAACTC | -0.195 | -0.544 | -0.993 | -0.67 | -1.3 | 0.11 | -0.393 | -0.0625 | -0.293 | -0.268 | 0.946 | 1.2 | 0.0399 | 0.147 | -0.967 | -0.427 | -0.854 | 0.0745 | -1.22 | 0.907
CCGTACGGGTCACGAGGTTATAGCACGACGAGCG | 6.63 | 4.94 | 0.31 | 4.08 | -0.283 | 5.88 | 6.72 | 6.37 | 2.37 | 4.99 | 2.29 | 3.93 | 0.613 | -0.38 | 2.82 | 4.73 | -0.215 | 6.42 | 1.17 | 4.48
AGAATGAGGTTAAGATCAGTGAAACAGAATACAT | 2.32 | 3.08 | 0.0147 | 1.91 | -0.196 | 3.6 | 2.38 | 2.25 | 1.23 | 1.78 | 2.35 | 2.8 | 1.66 | 0.567 | 0.498 | 1 | -0.347 | 1.84 | -0.219 | 1.74
TCTATTAGTTGATTAGGGCAACCGCAACAGCGGA | 0.86 | 0.405 | 0.129 | 0.329 | 0.245 | 1.06 | 0.368 | 1.95 | 3.34 | 2.72 | 2.2 | 1.59 | 0.83 | 0.659 | 0.498 | 0.281 | 0.274 | 0.408 | 0.676 | 0.729
ATCTCTAGGAAACAAGTTCAGTGAAAGAGAGGAC | 0.431 | 0.902 | 0.383 | 0.587 | 0.528 | 0.467 | 0.409 | 0.0222 | 0.37 | -0.00536 | -0.477 | 0.373 | 0.113 | 0.509 | 0.901 | 1.24 | 1.82 | 0.58 | 0.878 | 1.17
CAAACTAGTTCACCGGAAGGTCAAAGTCCGCATG | 4.43 | 4.89 | 4.71 | 4.6 | 1.66 | 4.24 | 1.87 | 2.85 | 0.587 | 1.95 | 2.4 | 2.7 | 0.634 | 0.566 | 3.3 | 5.22 | 3 | 5.72 | 1.73 | 4.36
ACTAGTTGGTCAGCTGAGATCACACACAATTCGG | -0.123 | -0.166 | -0.172 | 0.118 | 0.186 | -0.138 | 0.977 | 0.171 | 0.202 | 0.195 | 0.753 | 0.741 | 1.02 | 0.509 | -0.286 | 0.0807 | -0.161 | 0.321 | 0.12 | 0.946
TCGAGTAGGTTATCAATGGGGCATTCAGCTTTCT | 0.264 | 1.14 | -0.501 | 1.05 | -0.428 | 0.979 | -0.105 | 0.76 | 1.03 | 0.852 | 3.08 | 1.84 | -0.103 | -0.254 | -0.00524 | 0.223 | -0.333 | 0.202 | -0.0483 | 0.739
TAGCCTAGGTCATGGGCCAGTAGACCACGCGAAC | 4.96 | 3.57 | 0.0345 | 2.2 | -0.335 | 4.38 | 4.13 | 3.94 | 1.03 | 3.07 | 1.37 | 3.63 | 0.0866 | 0.107 | 0.936 | 1.5 | -0.436 | 2.64 | -0.0215 | 3.92
CCAGACAGCTGAAAGGTAACTCAGTCTGGTACGC | -0.259 | -0.27 | -0.368 | -0.00199 | -0.748 | 0.193 | 0.377 | -0.223 | -0.581 | -0.401 | -0.0276 | -0.495 | -0.361 | -0.671 | -0.141 | -0.177 | -0.344 | 0.0105 | -0.368 | 0.0484
